# Shown are actives, neighbours in structure and some others; about 5% of the full set was active somewhere.
# SENP6 inh – SENP6 protease inhibitors, primary screen, biochemical, luminescence, uHTS | Sentrin-specific protease 6 (Homo sapiens), Q9GZR1 | Recombinant SENP6 catalytic domain, aminoluciferin luminescence | inhibition, % at 10 µM | actives 1.8% (n = 330,000) | AID 2599, 2010;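 active = inhibition above about 50% at the single tested dose, limit read from the data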;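 note: plate controls were DMSO wells with enzyme for no effect and DMSO wells lacking enzyme for full effect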
# SENP8 block-1 – human SENP8 protease inhibitors, primary screen, biochemical, fluorescence, Nedd8 protein substrate, uHTS; inhibition, % at 20 µM; AID 602440, 2012; Sentrin-specific protease 8 (Homo sapiens), Q96LD8; recombinant SENP8; actives 0.64% (n = 360,000); in the data active = inhibition mostly above about 40%, no sharp cut-off; inactive = mostly below about 27%
# Target sequence (Q96LD8 whole entry, looked up): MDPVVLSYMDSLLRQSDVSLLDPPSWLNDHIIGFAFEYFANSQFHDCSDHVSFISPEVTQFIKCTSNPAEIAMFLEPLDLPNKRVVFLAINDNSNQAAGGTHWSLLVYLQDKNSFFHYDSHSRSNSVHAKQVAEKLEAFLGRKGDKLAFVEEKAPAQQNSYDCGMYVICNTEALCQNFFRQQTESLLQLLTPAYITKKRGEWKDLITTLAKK
# AHR activator – AHR activators, primary screen, cell-based, luminescence, luciferase reporter, human. Aryl hydrocarbon receptor (Homo sapiens), P35869. AHR-responsive luciferase reporter cells. activation, % at 5 µM. actives 2.5% (n = 320,000); in the data active = activation above about 47%;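 note: 0% = vehicle wells and 100% = reference agonist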
# SENP8 block-2 – SENP8 protease inhibitors, primary screen, biochemical, luminescence; inhibition, % at 10 µM; AID 2540, 2010; purified SENP8, Z-RLRGG-aminoluciferin cleavage; actives 1.2% (n = 330,000); in the data active = inhibition above about 50%
# SENP7 inh – SENP7 protease inhibitors, primary screen, biochemical, luminescence, uHTS; Sentrin-specific protease 7 (Homo sapiens), Q9BQF6; recombinant SENP7, Z-RLRGG-aminoluciferin luminescence, 40 min; inhibition, % at 5 µM; actives 1.5% (n = 330,000);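 active = inhibition above about 50% at the single test dose, limit read from the data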;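 note: plate controls were DMSO with enzyme for no effect and no enzyme buffer wells for full effect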
# Target sequence (Q9BQF6 706-1050 limits assumed): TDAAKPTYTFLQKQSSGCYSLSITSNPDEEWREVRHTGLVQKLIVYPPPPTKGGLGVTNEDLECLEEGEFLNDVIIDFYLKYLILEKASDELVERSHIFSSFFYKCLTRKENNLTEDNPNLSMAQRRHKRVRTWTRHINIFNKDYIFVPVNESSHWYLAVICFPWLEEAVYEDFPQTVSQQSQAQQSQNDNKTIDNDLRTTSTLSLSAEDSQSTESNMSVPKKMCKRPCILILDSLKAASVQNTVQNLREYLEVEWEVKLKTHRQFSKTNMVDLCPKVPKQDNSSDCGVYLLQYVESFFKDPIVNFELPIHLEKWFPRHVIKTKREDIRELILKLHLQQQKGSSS
# EBI2 antag – EBI2 receptor antagonists, beta-arrestin recruitment, primary screen, cell-based, luminescence, 7a,25-OHC stimulation, uHTS. 7a,25-OHC stimulated. inhibition, % at 5 µM. actives 0.81% (n = 360,000). AID 651636, 2012; in the data active = inhibition above about 38%;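 note: enzyme fragment complementation signal reports receptor beta-arrestin coupling in cells; 0% = agonist plus DMSO wells and 100% = wells without agonist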
# AHR act cf – AHR activators, confirmation, cell-based, luminescence, luciferase reporter, human; human cells, AHR-responsive luciferase reporter; AID 2845, 2010; activation, % at 9 µM; actives 87% (n = 2,300); shares compounds with AHR activator; in the data active = activation above about 49%;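 note: HepG2 hepatoma cells carrying a DRE-driven firefly luciferase reporter; 0% = vehicle wells and 100% = reference agonist wells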
# PXR act counter – human PXR activators, counter-screen for AHR activator project, cell-based, luciferase luminescence. shares compounds with AHR activator. cell-based PXR reporter. activation, % at 11.6 µM. actives 88% (n = 2,300). AID 434939, 2010; in the data active = activation above about 11%;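 note: human hepatoma DPX-2 cells expressing full-length human PXR; 0% = DMSO and 100% = reference agonist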
# The depositor's hits bear a star; / = no result shown.
SMILES,SENP6 inh,SENP8 block-1,AHR activator,SENP8 block-2,SENP7 inh,EBI2 antag,AHR act cf,PXR act counter
CNc1ccc(Cl)nn1,-4,-36,1,-3,3,-3,/,/
O=C(O)c1cc(S(=O)(=O)Nc2ccc3c(c2)OCCO3)c(Cl)cc1Cl,-11,2,83*,8,-8,0,15,14*
Cc1nc(-c2ccc(C(F)(F)F)cc2)sc1C(=O)NN,14,-1,86*,-2,16,10,10,14*
CCN(CC)C(=O)Cn1cc(C(=O)C(=O)N2CCc3ccccc32)c2ccccc21,5,-2,98*,-10,-11,-4,89*,243*
COc1ccc(CCN2CC(C(=O)NCc3cccc(F)c3)CCC2=O)cc1 (stereo unspecified),/,16,/,/,/,19,/,/
O=C(C[n+]1cc(Br)cc2ccccc21)c1ccccc1,6,0,93*,1,3,8,96*,103*
Cc1ccc(/C=C/C(=O)c2ccccc(=O)c2O)c(C)c1,2,16,94*,-11,-2,11,12,17*
CCCC(=O)Nc1c2c(nc3ccccc13)N(c1ccccc1)CC2,15,-436,108*,5,4,1,98*,23*
CC1CCCN(C(=O)C2CC(=O)N(c3ccc(Cl)cc3)C2)C1 (stereo unspecified),0,17,0,-1,6,8,/,/
Brc1c(-c2ccc3c(c2)OCO3)nc2ncccn12,-33,-350,101*,-8,15,-13,116*,22*
CC(/C=N/NC(=O)Cn1cnc2c1c(=O)n(C)c(=O)n2C)=C\c1ccccc1,3,1,-1,2,1,-13,/,/
CCN(CC)C(=O)c1sc(NC(=O)c2c(OC)cccc2OC)c(C#N)c1C,-8,-62,132*,-4,3,-12,92*,173*
CC(NC(=O)c1cc(F)c(F)c(F)c1F)c1ccc(-n2ccnc2)cc1 (stereo unspecified),3,-1,96*,-3,-5,-17,50*,18*
Cc1ccc2nc(C(Cl)(Cl)Cl)nc(N/N=C/c3ccncc3)c2c1,13,-8,93*,7,-12,-2,110*,15*
O=C(CSc1nc2ccccc2s1)NCc1ccc2c(c1)OCO2,13,-3,80*,1,-1,0,106*,42*
CCn1c(C)cc(/C=C2\NC(=O)N(CC(=O)Nc3cccc(C)c3)C2=O)c1C,0,-173,80*,5,1,10,78*,16*
Cc1ccc2c(c1)c1c(c(=O)n(-c3ccccc3C)c(=O)n1CC(=O)NCC1CCCO1)n2C (stereo unspecified),0,-288,4,4,-2,0,/,/
CCCCN(C(=O)C(C)Oc1ccc(Cl)cc1)c1c(N)n(CCCC)c(=O)[nH]c1=O (stereo unspecified),-16,-2,-2,-3,2,-14,/,/
C/C(=N/NC(=O)c1ccco1)c1ccc(NC(=O)c2ccc(F)cc2)cc1,-1,-4,2,9,10,-8,/,/
COc1ccc(NC(=O)Cc2c(SC)c3ccccc3n2Cc2ccccc2)cc1,-8,9,14,-11,-1,26,/,/
C=C(C)CNC(=S)NN=C1c2ccccc2-c2ccccc21,0,10,92*,11,8,16,87*,55*
COCCNC(=O)c1cc2c(-c3ccccc3F)nn(C)c2s1,-16,-78,98*,-10,-10,1,122*,24*
CCCCn1c(N)c(N(CCC(C)C)C(=O)c2ccc([N+](=O)[O-])s2)c(=O)[nH]c1=O,-1,16,1,-3,14,-2,/,/
Cc1ccc(-n2ncc(Cl)c2C(=O)NC2CC2)cc1,34,9,90*,13,25,7,136*,21*
COc1ccc(-c2cc(C(=O)N3CCN(c4ccc(F)cc4)CC3)no2)cc1OC,-7,3,-1,-7,1,9,/,/
SMILES,SENP6 inh,SENP8 block-1,AHR activator,SENP8 block-2,SENP7 inh,EBI2 antag,AHR act cf,PXR act counter
COc1ccccc1-c1nc(C#N)c(N2CCCCCC2)o1,0,-247,83*,-13,-5,3,79*,108*
Fc1cccc(Nc2ncnc3sccc23)c1,-12,-9,4,-17,-7,-7,/,/
O=C1c2ccccc2C(=O)c2c1cccc2N(CCO)CCO,9,17,131*,7,2,-12,14,8
Cc1oc(-c2ccc3ccccc3c2)nc1CN(C)C(C)c1ccncn1 (stereo unspecified),-26,-97,115*,-4,4,19,98*,43*
Cc1[nH]c2ccccc2c1/C=N/NC(=O)Nc1ccccc1,-23,-15,95*,-10,-7,-16,136*,46*
Cc1ccc(C(=O)N2CCN(c3ccc4c(c3)C3CC4CCN3C(=O)OCc3ccccc3)CC2)cc1 (stereo unspecified),/,19,/,/,/,33,/,/
Cc1nnsc1C(=O)Nc1ccc(Cl)cc1,12,7,106*,-11,11,-5,64*,26*
Cc1cc(C)nc(NC(=O)c2cc(-c3ccc4c(c3)OCO4)nc3ccccc23)c1,10,-398,89*,7,0,7,78*,44*
CCN(CC)CCCn1c2c(c(SCC(=O)N3CCc4ccccc43)nc1=O)CCC2,-22,2,9,-7,-8,-5,/,/
Cc1ccc(CNC(=O)C2CCC(=O)N(CCc3ccc(Cl)cc3)C2)s1 (stereo unspecified),-8,0,-2,2,-6,39,/,/
O=C(NC(=S)Nc1ccc(N2CCOCC2)cc1)c1ccc(Cl)cc1,-19,20,4,-4,-1,6,/,/
C=CCn1c(SCC(=O)N2CCCC2)nc2c([nH]c3ccccc32)c1=O,-6,-15,86*,-1,6,7,98*,125*
Cc1ccc(C(=O)NCC(=O)OCC(=O)N(CC(C)C)c2c(N)n(Cc3ccccc3)c(=O)[nH]c2=O)cc1C,-11,5,-3,-3,1,1,/,/
COCCSc1nnc(NC(=O)c2ccc3c(c2)OCO3)s1,-10,-70,99*,-3,7,-2,89*,27*
O=C(Cn1cc(COc2c(F)c(F)c(Br)c(F)c2F)nn1)c1ccc(O)cc1,/,8,/,/,/,7,/,/
O=C(/C=C/c1ccco1)N1CCCC(c2ccccc2)C1 (stereo unspecified),5,-1,-4,5,-3,6,/,/
